Assay in all cases: DAPPL (digital affinity profiling via proximity ligation, sequencing); 10 mM Tris-HCl pH 7.5, 50 mM NaCl, 1 mM DTT, 4% glycerol, room temperature, 30 min; GST-TFs on glutathione beads, 16-mer random dsDNA library, 0.1% formaldehyde crosslink after washing; high values mean tight binding
For one experiment, the target named is T1, FEV (Homo sapiens, UniProt Q99581 1-238).
T1 sequence: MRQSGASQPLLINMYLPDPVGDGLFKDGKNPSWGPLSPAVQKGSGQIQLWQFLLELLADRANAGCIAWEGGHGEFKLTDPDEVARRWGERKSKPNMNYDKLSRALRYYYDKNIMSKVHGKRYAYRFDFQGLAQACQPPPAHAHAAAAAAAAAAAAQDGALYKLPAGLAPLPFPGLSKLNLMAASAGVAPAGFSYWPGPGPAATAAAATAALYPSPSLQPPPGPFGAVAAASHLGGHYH
The following applies: protein: recombinant; tags: N-terminal GST; dsDNA, one strand shown. A digest of the protocol:
(§1)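 In yeast, human transcription factors were expressed with a GST fusion, then pulled down on glutathione beads and given DNA barcodes. Pooled with a tag-only sample, they were exposed to 200 nmole of a 16-mer random double-stranded DNA library (Tris/NaCl/DTT/glycerol buffer, room temperature, 30 min), washed, crosslinked with 0.1% formaldehyde, proximity-ligated using BsaI/T4 ligase for 1 h at 37 °C, PCR-amplified and read on an Illumina NextSeq500. Each hexamer's frequency of reads for a factor, divided by the matching frequency for the tag-only sample, gives the binding signal.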

A further experiment concerns the target ETV5 (Homo sapiens, UniProt P41161 1-510). The following applies: protein: recombinant; tags: N-terminal GST; dsDNA, one strand shown. A digest of the protocol: as §1
In a further experiment the target is HSF1 (Homo sapiens, UniProt Q00613 1-529). The following applies: protein: recombinant; tags: N-terminal GST; chain copies: 3; dsDNA, one strand shown. In a few lines:
as §1

Another experiment addresses T2, SPIC (Homo sapiens, UniProt Q8N5J4 1-248).
T2 sequence: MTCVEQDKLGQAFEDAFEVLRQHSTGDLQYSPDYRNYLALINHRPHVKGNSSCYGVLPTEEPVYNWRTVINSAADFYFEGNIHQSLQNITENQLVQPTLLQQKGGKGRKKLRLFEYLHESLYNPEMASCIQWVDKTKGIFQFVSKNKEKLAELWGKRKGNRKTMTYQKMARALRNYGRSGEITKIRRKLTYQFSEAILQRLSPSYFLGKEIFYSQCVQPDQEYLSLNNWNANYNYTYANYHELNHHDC
The following applies: protein: recombinant; tags: N-terminal GST; dsDNA, one strand shown. In a few lines:
as §1

The target in a further experiment is ELF4 (Homo sapiens, UniProt Q99607 1-663). The following applies: protein: recombinant; tags: N-terminal GST; dsDNA, one strand shown. A digest of the protocol: as §1
The next experiment has as its target T3, ELK4 (Homo sapiens, UniProt P28324-2 1-405).
T3 sequence: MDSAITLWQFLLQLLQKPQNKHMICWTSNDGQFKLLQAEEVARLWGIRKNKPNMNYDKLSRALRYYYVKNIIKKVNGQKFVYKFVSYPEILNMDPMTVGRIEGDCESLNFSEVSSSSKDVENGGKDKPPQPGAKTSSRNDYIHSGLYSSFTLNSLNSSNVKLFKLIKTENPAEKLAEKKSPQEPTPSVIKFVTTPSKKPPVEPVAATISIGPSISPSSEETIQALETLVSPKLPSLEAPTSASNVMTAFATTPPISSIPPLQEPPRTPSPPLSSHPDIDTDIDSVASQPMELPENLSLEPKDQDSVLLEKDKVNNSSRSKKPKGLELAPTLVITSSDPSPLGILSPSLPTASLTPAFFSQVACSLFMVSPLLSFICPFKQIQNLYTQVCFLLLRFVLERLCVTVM
The following applies: protein: recombinant; tags: N-terminal GST; dsDNA, one strand shown. A digest of the protocol:
as §1

The target in another experiment is T4, ETV2 (Homo sapiens, UniProt O00321 1-342).
T4 sequence: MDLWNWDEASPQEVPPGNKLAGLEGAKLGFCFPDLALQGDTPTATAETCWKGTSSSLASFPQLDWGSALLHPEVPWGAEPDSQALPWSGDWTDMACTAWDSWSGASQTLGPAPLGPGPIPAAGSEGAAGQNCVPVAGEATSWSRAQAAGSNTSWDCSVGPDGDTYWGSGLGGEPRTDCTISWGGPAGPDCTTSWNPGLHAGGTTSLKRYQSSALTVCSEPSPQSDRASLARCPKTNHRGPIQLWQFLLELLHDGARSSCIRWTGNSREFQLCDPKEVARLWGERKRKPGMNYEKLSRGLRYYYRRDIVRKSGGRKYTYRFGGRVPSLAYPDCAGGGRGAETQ
The following applies: protein: recombinant; tags: N-terminal GST; dsDNA, one strand shown. A digest of the protocol: as §1

In a further experiment the target is T5, ELF3 (Homo sapiens, UniProt P78545 1-371).
T5 sequence: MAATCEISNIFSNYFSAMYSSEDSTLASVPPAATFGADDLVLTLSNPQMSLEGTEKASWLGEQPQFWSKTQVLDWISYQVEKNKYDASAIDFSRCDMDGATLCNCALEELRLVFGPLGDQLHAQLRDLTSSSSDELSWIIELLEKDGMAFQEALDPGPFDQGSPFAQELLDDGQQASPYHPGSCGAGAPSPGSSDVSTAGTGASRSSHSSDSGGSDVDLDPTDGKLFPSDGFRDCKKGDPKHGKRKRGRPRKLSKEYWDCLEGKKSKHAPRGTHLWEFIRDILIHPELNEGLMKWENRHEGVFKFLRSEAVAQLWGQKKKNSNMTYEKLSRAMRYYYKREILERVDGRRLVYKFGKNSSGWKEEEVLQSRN
The following applies: protein: recombinant; tags: N-terminal GST; dsDNA, one strand shown. A digest of the protocol: as §1

The target in a further experiment is CRX (Homo sapiens, UniProt O43186 1-299). The following applies: protein: recombinant; tags: N-terminal GST; dsDNA, one strand shown. In a few lines: as §1
A further experiment deals with ETV1 (Homo sapiens, UniProt P50549 1-477). The following applies: protein: recombinant; tags: N-terminal GST; dsDNA, one strand shown. In a few lines: as §1
The target in a further experiment is T6, ERF (Homo sapiens, UniProt P50548 1-548).
T6 sequence: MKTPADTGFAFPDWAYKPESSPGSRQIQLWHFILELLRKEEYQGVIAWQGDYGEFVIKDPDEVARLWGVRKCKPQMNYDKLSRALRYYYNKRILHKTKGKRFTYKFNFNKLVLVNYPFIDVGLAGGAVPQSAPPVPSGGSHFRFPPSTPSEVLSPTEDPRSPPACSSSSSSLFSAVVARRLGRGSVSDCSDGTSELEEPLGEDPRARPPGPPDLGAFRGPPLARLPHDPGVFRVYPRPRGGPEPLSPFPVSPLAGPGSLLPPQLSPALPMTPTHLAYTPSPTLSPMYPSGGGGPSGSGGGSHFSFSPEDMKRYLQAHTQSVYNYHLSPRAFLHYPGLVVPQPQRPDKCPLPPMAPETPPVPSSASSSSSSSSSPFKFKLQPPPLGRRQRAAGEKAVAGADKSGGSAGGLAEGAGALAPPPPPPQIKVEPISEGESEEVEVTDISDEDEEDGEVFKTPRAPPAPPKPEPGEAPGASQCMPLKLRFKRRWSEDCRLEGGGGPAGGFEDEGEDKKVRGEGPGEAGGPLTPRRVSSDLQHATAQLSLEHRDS
The following applies: protein: recombinant; tags: N-terminal GST; dsDNA, one strand shown. In a few lines: as §1

The next experiment has as its target T7, ETV3L (Homo sapiens, UniProt Q6ZN32 1-361).
T7 sequence: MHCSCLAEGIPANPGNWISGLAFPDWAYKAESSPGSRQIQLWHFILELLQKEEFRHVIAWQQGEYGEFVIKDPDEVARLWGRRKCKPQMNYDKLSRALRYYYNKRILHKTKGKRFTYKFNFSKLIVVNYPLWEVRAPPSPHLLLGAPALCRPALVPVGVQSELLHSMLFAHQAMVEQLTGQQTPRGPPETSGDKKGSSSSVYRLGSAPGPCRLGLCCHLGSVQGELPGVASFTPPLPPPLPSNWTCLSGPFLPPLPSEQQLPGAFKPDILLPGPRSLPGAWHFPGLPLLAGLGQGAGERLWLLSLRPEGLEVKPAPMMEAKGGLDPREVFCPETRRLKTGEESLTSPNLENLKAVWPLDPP
The following applies: protein: recombinant; tags: N-terminal GST; dsDNA, one strand shown. A digest of the protocol: as §1

Another experiment addresses T8, ETS2 (Homo sapiens, UniProt P15036 1-469).
T8 sequence: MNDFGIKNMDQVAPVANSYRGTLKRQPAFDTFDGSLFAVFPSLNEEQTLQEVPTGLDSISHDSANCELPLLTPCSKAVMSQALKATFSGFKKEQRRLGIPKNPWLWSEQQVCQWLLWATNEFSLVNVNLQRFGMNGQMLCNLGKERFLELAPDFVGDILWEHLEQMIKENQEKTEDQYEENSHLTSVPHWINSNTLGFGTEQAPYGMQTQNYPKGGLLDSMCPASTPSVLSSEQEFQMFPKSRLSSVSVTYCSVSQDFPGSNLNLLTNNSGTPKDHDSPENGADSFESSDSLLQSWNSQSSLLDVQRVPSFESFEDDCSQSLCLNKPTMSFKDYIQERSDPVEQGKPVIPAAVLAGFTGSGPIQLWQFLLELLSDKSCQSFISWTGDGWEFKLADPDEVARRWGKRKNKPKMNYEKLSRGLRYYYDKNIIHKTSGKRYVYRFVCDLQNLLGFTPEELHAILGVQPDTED
The following applies: protein: recombinant; tags: N-terminal GST; dsDNA, one strand shown. A digest of the protocol: as §1

A further experiment concerns the target T9, SPDEF (Homo sapiens, UniProt O95238 1-335).
T9 sequence: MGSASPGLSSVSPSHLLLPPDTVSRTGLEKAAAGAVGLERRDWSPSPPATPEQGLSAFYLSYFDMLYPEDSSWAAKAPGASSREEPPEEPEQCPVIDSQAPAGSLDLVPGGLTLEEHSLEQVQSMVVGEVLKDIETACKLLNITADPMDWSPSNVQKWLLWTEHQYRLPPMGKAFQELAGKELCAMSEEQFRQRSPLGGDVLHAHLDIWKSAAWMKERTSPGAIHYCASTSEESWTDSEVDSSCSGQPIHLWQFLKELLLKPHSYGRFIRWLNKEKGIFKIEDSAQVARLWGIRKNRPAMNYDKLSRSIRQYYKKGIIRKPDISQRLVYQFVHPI
The following applies: protein: recombinant; tags: N-terminal GST; dsDNA, one strand shown. In a few lines:
as §1

For the next experiment, the target named is T10, ETV7 (Homo sapiens, UniProt Q9Y603 1-341).
T10 sequence: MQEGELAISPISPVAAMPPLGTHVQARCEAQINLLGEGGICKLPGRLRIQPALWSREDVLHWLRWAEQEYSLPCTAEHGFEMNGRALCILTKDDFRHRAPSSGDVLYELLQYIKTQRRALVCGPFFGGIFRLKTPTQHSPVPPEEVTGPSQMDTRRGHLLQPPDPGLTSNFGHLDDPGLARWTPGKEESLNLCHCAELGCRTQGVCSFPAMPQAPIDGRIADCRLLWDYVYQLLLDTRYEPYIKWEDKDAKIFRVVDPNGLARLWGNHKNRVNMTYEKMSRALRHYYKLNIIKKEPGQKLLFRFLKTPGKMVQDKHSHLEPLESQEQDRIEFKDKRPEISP
The following applies: protein: recombinant; tags: N-terminal GST; dsDNA, one strand shown. In a few lines:
as §1

The next experiment has as its target T11, ELF5 (Homo sapiens, UniProt Q9UKW6-2 1-255).
T11 sequence: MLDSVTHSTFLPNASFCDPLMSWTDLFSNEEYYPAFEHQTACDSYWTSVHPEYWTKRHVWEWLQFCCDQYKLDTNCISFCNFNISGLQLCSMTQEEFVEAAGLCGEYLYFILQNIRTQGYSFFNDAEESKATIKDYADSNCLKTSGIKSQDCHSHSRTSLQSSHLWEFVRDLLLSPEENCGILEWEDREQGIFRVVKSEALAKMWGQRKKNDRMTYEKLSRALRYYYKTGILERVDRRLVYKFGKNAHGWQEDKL
The following applies: protein: recombinant; tags: N-terminal GST; dsDNA, one strand shown. In a few lines:
as §1

For another experiment, the target named is T12, ETV3 (Homo sapiens, UniProt P41162-2 1-143).
T12 sequence: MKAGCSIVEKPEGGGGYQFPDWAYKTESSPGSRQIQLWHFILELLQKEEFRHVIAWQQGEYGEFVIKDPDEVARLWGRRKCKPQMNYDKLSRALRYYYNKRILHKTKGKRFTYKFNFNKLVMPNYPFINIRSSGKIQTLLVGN
The following applies: protein: recombinant; tags: N-terminal GST; dsDNA, one strand shown. In a few lines: as §1

For another experiment, the target named is ETV6 (Homo sapiens, UniProt P41212 1-452). The following applies: protein: recombinant; tags: N-terminal GST; dsDNA, one strand shown. In a few lines:
as §1

Consider one sequence from publication PMC7862700, “An all-to-all approach to the identification of sequence-specific readers for epigenetic DNA modifications on cytosine”.

Chain of CRX (O43186 whole entry): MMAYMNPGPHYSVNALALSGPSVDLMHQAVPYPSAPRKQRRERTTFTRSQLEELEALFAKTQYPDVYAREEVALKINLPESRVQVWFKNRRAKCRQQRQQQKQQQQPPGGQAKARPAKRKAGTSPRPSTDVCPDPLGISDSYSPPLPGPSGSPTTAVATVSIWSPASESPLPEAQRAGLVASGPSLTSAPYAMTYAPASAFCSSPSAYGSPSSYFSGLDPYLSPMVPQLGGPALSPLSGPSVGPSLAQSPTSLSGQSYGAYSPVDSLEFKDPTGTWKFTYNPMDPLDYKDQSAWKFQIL
Chain of ETV5 (P41161 whole entry): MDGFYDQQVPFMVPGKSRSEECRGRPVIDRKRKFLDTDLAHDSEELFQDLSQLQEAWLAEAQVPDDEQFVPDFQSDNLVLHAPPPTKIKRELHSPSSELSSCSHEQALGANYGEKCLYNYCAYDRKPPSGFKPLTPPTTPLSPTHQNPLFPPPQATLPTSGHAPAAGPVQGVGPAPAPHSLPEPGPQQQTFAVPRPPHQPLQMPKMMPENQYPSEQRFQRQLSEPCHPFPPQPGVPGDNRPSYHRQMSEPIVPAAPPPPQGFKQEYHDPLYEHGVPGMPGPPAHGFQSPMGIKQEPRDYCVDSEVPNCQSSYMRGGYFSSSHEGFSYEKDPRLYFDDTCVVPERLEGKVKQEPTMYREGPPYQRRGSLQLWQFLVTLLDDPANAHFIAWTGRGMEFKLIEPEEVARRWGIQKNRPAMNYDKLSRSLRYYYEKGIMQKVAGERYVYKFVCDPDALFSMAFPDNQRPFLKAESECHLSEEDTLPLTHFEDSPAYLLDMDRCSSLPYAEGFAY
Chain of ETV1 (P50549 whole entry): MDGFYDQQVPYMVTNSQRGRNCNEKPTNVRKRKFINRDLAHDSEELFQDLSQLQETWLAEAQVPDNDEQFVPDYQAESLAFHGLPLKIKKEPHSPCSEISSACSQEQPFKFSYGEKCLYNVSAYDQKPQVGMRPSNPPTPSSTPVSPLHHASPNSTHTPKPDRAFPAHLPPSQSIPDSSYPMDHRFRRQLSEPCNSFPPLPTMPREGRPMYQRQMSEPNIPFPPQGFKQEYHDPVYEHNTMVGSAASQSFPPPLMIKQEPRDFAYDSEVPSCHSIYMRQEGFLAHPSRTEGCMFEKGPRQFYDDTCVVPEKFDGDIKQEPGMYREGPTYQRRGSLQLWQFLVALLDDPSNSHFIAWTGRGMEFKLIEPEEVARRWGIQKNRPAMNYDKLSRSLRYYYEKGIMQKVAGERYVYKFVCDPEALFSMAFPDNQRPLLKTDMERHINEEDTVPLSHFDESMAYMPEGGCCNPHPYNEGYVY
Chain of HSF1 (Q00613 whole entry): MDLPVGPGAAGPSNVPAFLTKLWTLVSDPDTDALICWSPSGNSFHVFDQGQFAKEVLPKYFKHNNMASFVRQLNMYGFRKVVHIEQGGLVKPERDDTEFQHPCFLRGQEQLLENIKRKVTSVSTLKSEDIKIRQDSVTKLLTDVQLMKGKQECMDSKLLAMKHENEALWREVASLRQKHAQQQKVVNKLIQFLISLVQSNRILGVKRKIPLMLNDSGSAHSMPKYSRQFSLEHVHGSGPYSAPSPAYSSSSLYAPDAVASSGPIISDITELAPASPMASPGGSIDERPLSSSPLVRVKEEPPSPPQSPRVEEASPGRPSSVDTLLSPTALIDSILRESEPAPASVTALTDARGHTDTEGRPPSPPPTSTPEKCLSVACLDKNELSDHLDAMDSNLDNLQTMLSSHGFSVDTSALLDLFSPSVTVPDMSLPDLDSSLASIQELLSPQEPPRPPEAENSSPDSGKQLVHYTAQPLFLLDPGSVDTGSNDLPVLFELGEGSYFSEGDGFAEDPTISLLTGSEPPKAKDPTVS
Chain of ELF4 (Q99607 whole entry): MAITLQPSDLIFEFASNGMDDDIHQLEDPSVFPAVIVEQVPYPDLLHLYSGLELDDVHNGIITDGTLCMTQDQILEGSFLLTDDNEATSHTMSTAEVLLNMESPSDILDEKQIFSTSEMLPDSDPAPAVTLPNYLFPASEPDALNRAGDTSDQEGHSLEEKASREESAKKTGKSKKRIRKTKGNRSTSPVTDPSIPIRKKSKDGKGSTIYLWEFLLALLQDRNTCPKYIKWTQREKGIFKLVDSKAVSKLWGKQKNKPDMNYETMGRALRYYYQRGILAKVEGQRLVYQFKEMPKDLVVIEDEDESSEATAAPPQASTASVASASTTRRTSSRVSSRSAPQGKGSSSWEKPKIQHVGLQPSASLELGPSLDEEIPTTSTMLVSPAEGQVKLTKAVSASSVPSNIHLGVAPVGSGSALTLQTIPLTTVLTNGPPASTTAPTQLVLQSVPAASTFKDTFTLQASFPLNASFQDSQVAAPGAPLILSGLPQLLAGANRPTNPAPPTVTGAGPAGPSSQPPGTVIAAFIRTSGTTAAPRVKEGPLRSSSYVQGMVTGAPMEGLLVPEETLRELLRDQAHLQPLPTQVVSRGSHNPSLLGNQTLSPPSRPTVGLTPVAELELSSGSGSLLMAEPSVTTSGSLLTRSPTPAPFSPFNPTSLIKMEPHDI
Chain of ETV6 (P41212 whole entry): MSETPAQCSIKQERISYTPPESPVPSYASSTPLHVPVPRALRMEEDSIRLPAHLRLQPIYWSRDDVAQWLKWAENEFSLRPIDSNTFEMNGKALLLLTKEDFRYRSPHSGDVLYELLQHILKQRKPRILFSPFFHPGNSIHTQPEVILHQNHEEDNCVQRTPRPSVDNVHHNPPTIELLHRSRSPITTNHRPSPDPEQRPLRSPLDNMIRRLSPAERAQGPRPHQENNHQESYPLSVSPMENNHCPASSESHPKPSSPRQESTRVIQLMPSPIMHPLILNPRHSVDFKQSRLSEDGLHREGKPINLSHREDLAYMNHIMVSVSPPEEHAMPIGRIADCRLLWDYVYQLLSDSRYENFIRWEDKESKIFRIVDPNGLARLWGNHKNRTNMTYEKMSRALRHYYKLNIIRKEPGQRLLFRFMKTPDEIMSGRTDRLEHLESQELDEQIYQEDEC

Take TACCCG: the binding signal was 1.39 fold enrichment (6-mer frequency, TF over GST control) in the experiment with FEV; 1.5 fold enrichment (6-mer frequency, TF over GST control) in the experiment with ETV5; 1.25 fold enrichment (6-mer frequency, TF over GST control) with HSF1; 1.55 fold enrichment (6-mer frequency, TF over GST control) with SPIC; 1.4 fold enrichment (6-mer frequency, TF over GST control) with ELF4; 1.55 fold enrichment (6-mer frequency, TF over GST control) with ELK4. The binding signal with ETV2 was 1.44 fold enrichment (6-mer frequency, TF over GST control); in the experiment with ELF3, 1.34 fold enrichment (6-mer frequency, TF over GST control); with CRX, 1.29 fold enrichment (6-mer frequency, TF over GST control); with ETV1 it was 1.55 fold enrichment (6-mer frequency, TF over GST control); with ERF it was 1.41 fold enrichment (6-mer frequency, TF over GST control); in the experiment with ETV3L it was 1.56 fold enrichment (6-mer frequency, TF over GST control). Besides, the binding signal in the experiment with ETS2 was 1.42 fold enrichment (6-mer frequency, TF over GST control); with SPDEF, 1.59 fold enrichment (6-mer frequency, TF over GST control); with ETV7, 1.43 fold enrichment (6-mer frequency, TF over GST control); with ELF5, 1.5 fold enrichment (6-mer frequency, TF over GST control); with ETV3, 1.47 fold enrichment (6-mer frequency, TF over GST control); with ETV6 it was 1.5 fold enrichment (6-mer frequency, TF over GST control).
